Laboratory results from PubChem BioAssay AID720553 (National Center for Advancing Translational Sciences (NCATS), 2013).
The campaign covered roughly 340,000 compounds. About 3,300 (0.97%) were called active.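 The calls were made as follows: active = maximum activity change below -70%; inconclusive = maximum activity change from -70% to -50%; inactive = maximum activity change above -50%.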 This excerpt belongs to a sample that is enriched for actives.

The compounds below were run on Potassium voltage-gated channel subfamily H member 2, brain isoform KCNH2 3.1 (human) (assay: qHTS for Inhibitors of KCHN2 3.1: Mutant qHTS). Conditions: U2OS KCNH2 3.1, thallium flux FluxOr; stronger effect = lower value.
Procedure, shortened: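 Normalized rate constant (relative to positive and negative DMSO controls) derived from a 2 min kinetic fluorescence read after stimulation; U2OS cells expressing the 3.1 isoform via virus at 1.77 x 10^8 /mL.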
% is scaled to controls: 0 for no effect and ±100 for the full control effect.

Structure (SMILES) | activity change
O=C(CCCN1CCc2[nH]c3ccc(F)cc3c2C1)c1ccc(F)cc1 | -92% (active)
Cc1cccc(C)c1NC(=O)N1CC(C)OC(C)C1 (centres undefined) | -192% (active)
Cc1ccc(OCc2n[nH]c(=S)n2-c2ccccc2)cc1 | -4.15% (inactive)
c1ccc(C2c3[nH]c4ccccc4c3CCN2Cc2cccn2-c2cccnc2)nc1 (centres undefined) | 7.54% (inactive)
CCn1c(CSCc2c(Cl)cccc2Cl)n[nH]c1=S | -10.5% (inactive)
O=C(COc1ccc(Br)cc1)OCC(=O)c1ccc[nH]1 | -1.12% (inactive)
C=CCNC(=O)COC(=O)c1ccccc1C(=O)N(C)C1CCCCC1 | -110% (active)
O=C(OCc1cn([C@@H]2C[C@H](c3ccc(Cl)cc3)N(Cc3cccs3)C[C@H]2O)nn1)c1ccccc1 | 6.9% (inactive)
CC(C)Oc1ccc(CN2CCC(n3nccc3NC(=O)c3cccnc3)CC2)cc1 | -80.6% (active)
CCCc1ccc(OCC(O)CN2CCN(C(=O)OCC)CC2)cc1 (centres undefined) | -6.68% (inactive)
C[C@@H]1CN([C@@H](C)CO)C(=O)CCCn2cc(nn2)CO[C@H]1CN(C)S(=O)(=O)c1ccc(-n2cccn2)cc1 | 7.17% (inactive)
O=C(Nc1nonc1-c1ccc(Cl)cc1)c1ccco1 | -7.1% (inactive)
COc1ccc([C@H]2C[C@@H](n3cc(COC(=O)c4ccccc4)nn3)[C@H](O)CN2C(=O)c2cccs2)cc1 | 5.99% (inactive)
COc1cccc(CC2(CO)CCCN(Cc3ccc(OC(F)F)cc3)C2)c1 (centres undefined) | -90.5% (active)
O=C(NCc1nnnn1-c1ccc(Cl)cc1)c1ccc2c(c1)OCO2 | -10.1% (inactive)
COc1cccc(-n2c(SCC(=O)NC3CCCCC3)nc3n[nH]c(C)c3c2=N)c1 | 13.7% (inactive)
COc1cccc(N2CC(NS(=O)(=O)c3ccc(Cl)cc3)CC2=O)c1 (centres undefined) | 25.6% (inactive)
N=c1n(CCc2ccccc2)c2ccccc2n1Cc1ccccc1F | -48.9% (inactive)
Cc1csc(SCC(=O)Nc2ccc(C)c(S(=O)(=O)N(C)C)c2)n1 | -4.71% (inactive)
Cc1ccnc(SC2CC(=O)N(c3ccccc3)C2=O)n1 (centres undefined) | 1.28% (inactive)
C#CC(CCN1CCCCC1)(OC)c1ccccc1 (centres undefined) | 58.1% (inactive)

Structure (SMILES) | activity change
Cc1onc(-c2ccccc2)c1-c1nnc(COC(=O)c2ccc(N(C)C)cc2)o1 | -2.8% (inactive)
Cc1cn([C@H]2C[C@H](O)[C@@H](CNC(=O)[C@H](N)Cc3cccnc3)O2)c(=O)[nH]c1=O | 0.448% (inactive)
OC(CN1C2=NCCCN2c2ccccc21)c1ccc(Br)cc1 (centres undefined) | -80.8% (active)
CCOC(=O)c1cccc(NS(=O)(=O)c2c(C(=O)N3CCCCCC3)c(C)n(C)c2C)c1 | 0.277% (inactive)
O=C(OCc1cn([C@H]2C[C@H](c3ccccc3)N(C(=O)c3cccs3)C[C@@H]2O)nn1)c1ccccc1 | -26.8% (inactive)
COc1cc(C=NC2CCCCC2)ccc1O | -7.89% (inactive)
CCCCCCC(O)(CCN1CCCCC1)c1ccccc1 (centres undefined) | -21.6% (inactive)
COc1ccc(Nc2ccc3ccccc3c2)cc1 | -0.36% (inactive)
COc1ccccc1C(c1nnnn1C(C)(C)C)N1CCN(Cc2ccccc2)CC1 (centres undefined) | 5% (inactive)
CCCC[C@@H]1CN=C(N)N1CCc1cccc(F)c1 | 17.6% (inactive)
CC1=C(C(=O)N2CCOCC2)CC(CC(=O)NCCN2CCOCC2)C(=O)N1CCC1=CCCCC1 (centres undefined) | 16% (inactive)
CCCNC(=O)c1ccc(N2CCC3(CC2)CC(c2ccc(Cl)cc2)=NO3)c([N+](=O)[O-])c1 | -83.7% (active)
COc1ccc(-n2c(-c3ccc(Cl)cc3)n[nH]c2=S)c(OC)c1 | -3.64% (inactive)
O=C(NCc1ccccc1)C1CNCC(C(=O)NCc2ccccc2)C1 (centres undefined) | -3.07% (inactive)
CSc1ncnc2c1ncn2CCCNCC(C)c1ccccc1 (centres undefined) | 6.46% (inactive)
CC1CN(C(=O)CCC(=O)NC2CCN(Cc3ccccc3)CC2)c2ccccc2O1 (centres undefined) | -0.725% (inactive)
O=C(N/C(=C\c1ccc([N+](=O)[O-])cc1)C(=O)N1CCOCC1)c1cccc(Br)c1 | -83.4% (active)
c1ccc(CNCc2ccc(CNCc3ccccc3)cc2)cc1 | 1.02% (inactive)
Cn1c(=O)c(=O)n(C)c2cc(S(=O)(=O)CCC(=O)N3CCCCC3)ccc21 | -86.6% (active)
Cc1ccc(C)c(NC(=S)NNC(=S)Nc2ccc(C(C)C)cc2)c1 | -96.6% (active)
CC(=O)c1ccc(OCC(O)CN2CCN(S(=O)(=O)c3cccc(Br)c3)CC2)cc1 (centres undefined) | -4.78% (inactive)

Structure (SMILES) | activity change
CN(Cc1c(F)cccc1Cl)C(=O)COC(=O)Cn1cnc2ccccc2c1=O | 2.53% (inactive)
CSCCC(NC(=O)COc1ccccc1)C(=O)OCCOc1ccc(F)cc1 (centres undefined) | -11.8% (inactive)
CN(C)C(CNC(=O)c1cccc(S(=O)(=O)N2CCc3ccccc3C2)c1)c1ccccc1 (centres undefined) | -1.69% (inactive)
O=C(O)CCCN1C(=O)C2C3c4ccccc4C(c4ccccc43)[C@@H]2C1=O (some centres undefined) | -134% (active)
COCCn1c(SCC(=O)Nc2ccc(F)cc2F)nc2c(c1=O)SCC2 | -5.38% (inactive)
COC(=O)[C@H](Cc1ccccc1)NC(=O)N1CC(C)OC(C)C1 (some centres undefined) | -5.69% (inactive)
COc1cc(NC(=O)c2cncc(-c3ccc(C#N)cc3)c2)cc(C(=O)Nc2cccc(C(F)(F)F)c2)c1 | -82.3% (active)
COc1ccc(CN2CCC(n3nccc3NC(=O)CCCc3ccccc3)CC2)cc1C | -86.2% (active)
COCCN1Cc2cccc(C(=O)Nc3ccccc3OC)c2C1=O | -4.17% (inactive)
CC1(C)Cc2cccc(OCC(=O)NCc3ccccc3)c2O1 | 0.403% (inactive)
CSc1ncnc2c1ncn2CCCNCc1cccs1 | 3.07% (inactive)
COc1ccc(OC)c(NC(=O)C2CCCN2S(=O)(=O)c2ccc3c(c2)CC(C)N3C(C)=O)c1 (centres undefined) | 12.8% (inactive)
Nc1nonc1-n1nnc(C(=O)N/N=C\c2ccncc2)c1CN1CCCCC1 | -0.869% (inactive)
COc1ccc(CSc2nc(N3CCOCC3)c3c(c2C#N)CC(C)(C)OC3)cc1 | -85.2% (active)
COCOCCn1cc(CN2CCS(=O)(=O)N(Cc3ccc(-c4ccc(OC)cc4)cc3)C(CC(C)C)C2=O)nn1 (centres undefined) | -1.8% (inactive)
COc1cc(C(=O)N2CCN(C/C=C/c3ccccc3)CC2)cc(OC)c1C | -2.35% (inactive)
Cc1ccc(NC(=O)CSc2nnc(-c3cnccn3)n2Cc2ccco2)cc1C | 3.68% (inactive)
C[C@@H]1Cn2cnc(C(=O)Nc3ccc(CNC(=O)OC(C)(C)C)cc3)c2C(=O)N1 | -19.4% (inactive)
C[C@H](NC(=O)c1nc[nH]c1C(=O)NCC(=O)OC(C)(C)C)C(=O)OCc1ccccc1 | -109% (active)
C=CCOc1cccc(C2C(C(=O)c3ccc(C)o3)=C(O)C(=O)N2CCN2CCOCC2)c1 (centres undefined) | -2.42% (inactive)
CC(=O)Nc1ccc(C=CC(=O)c2ccc([N+](=O)[O-])cc2)cc1 | -4.78% (inactive)

Structure (SMILES) | activity change
C#CCN(C[C@H]1[C@H](OC(=O)NC2CCCC2)[C@H](OC(=O)NC2CCCC2)C[C@H]2C(=O)N(c3ccccc3)C(=O)[C@@H]12)S(=O)(=O)c1ccc(C)cc1 | -1.45% (inactive)
COc1ccccc1OCCNC(=O)c1cc([N+](=O)[O-])cc([N+](=O)[O-])c1 | -8.81% (inactive)
N#Cc1cccc(NC(=O)CN2CCCCCC2)c1 | 13.8% (inactive)
O=C(Nc1sc2c(c1C(=O)O)CCC2)c1ccccc1F | -113% (active)
COc1ccc(/C=C2\SC(=S)N(CCC(=O)N3CCOCC3)C2=O)cc1OC | -2.83% (inactive)
COc1ccc(NC(=O)C[C@H]2C(=O)N(CCc3ccccc3)C[C@@H]2C)cc1 | 5.84% (inactive)
Cc1noc(C)c1S(=O)(=O)N(C)C[C@H]1OCCCC[C@@H](C)Oc2ccc(NC(=O)CCCN(C)C)cc2C(=O)N([C@H](C)CO)C[C@@H]1C | 18.2% (inactive)
CC(OC(=O)c1ccc(NC(=O)CC#N)cc1)C(=O)Nc1ccc(S(=O)(=O)N2CCCC2)cc1 (centres undefined) | 8.99% (inactive)
CC(C)Oc1ccc(CCc2nnc(SCC(=O)O)n2-c2ccccc2)cc1 | -77.9% (active)
CCOC(=O)C1CCN(C(=O)COc2cc(C)c(Br)c(C)c2)CC1 | -6.53% (inactive)
CCCCC(c1nnnn1CS(=O)(=O)c1ccc(C)cc1)N1CCC(C(N)=O)CC1 (centres undefined) | 5.52% (inactive)
CC1(C)OC(=O)C2=C(CC(c3ccccc3)OC2CCc2ccccc2)O1 (centres undefined) | -4.16% (inactive)
O=C(Nc1ccccc1N1CCN(C(=O)c2ccccc2)CC1)c1ccco1 | -10.9% (inactive)
O=C(CN1CCN(C(=O)c2ccco2)CC1)Nc1ccc2c(c1)OCO2 | 0.979% (inactive)
CCOC(=O)c1cc(-c2sc(NC(=O)c3ccccc3)nc2C)n(CCO)n1 | -0.33% (inactive)
O=C(NCCS(=O)(=O)N1CCN(c2ccccc2)CC1)c1cc(=O)c2ccccc2o1 | 5.39% (inactive)
CN(C)/C=C(/C(=O)c1ccccc1)S(=O)(=O)c1ccc(Cl)cc1 | 7.64% (inactive)
CC1=C(C(=O)N2CCOCC2)CC(CC(=O)NCc2cccc3ccccc23)C(=O)N1CCC1=CCCCC1 (centres undefined) | 1.47% (inactive)
Cc1cc2oc(=O)cc(CN3CCN(S(=O)(=O)c4cccs4)CC3)c2cc1C(C)C | -5.54% (inactive)
CCCCN1C(N)=NC[C@@H]1Cc1ccccc1 | 12.8% (inactive)
Cc1ccc(C)c(NC(=O)c2ccc3nccnc3c2)c1 | 5.85% (inactive)
